Compound activity (PubChem)
Sampled rows, rich in hits. Any-hit rate of the full collection: about 2.4%.
Pf Dd2 inh: inhibitors of Plasmodium falciparum Dd2 growth | P. falciparum Dd2 growth, SYBR Green, 72 h; hits give low values | activity change, % at 10 µM | 2.3% of 94,000 active | AID 1159554; in the data active means activity change below about -80%; inconclusive means no clear call, values can overlap the other calls
C diff HTS: inhibitors of Clostridium difficile growth. Clostridium difficile clinical isolate growth, OD600, 24 h; hits give low values. growth activity, negative = inhibition, % at 16 µg/mL (by protocol). 0.25% of 86,000 active. AID 1259249;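 active means mean growth activity at or below -80% and every replicate also at or below -80%; inconclusive means mean at or below -80% but some replicate above -80%; inactive means mean growth activity above -80%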;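 further: 0% = DMSO wells and -100% = levofloxacin 16 µg/mL wells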
The depositor's hits bear a star; ? = inconclusive; . = no result given.

SMILES	Pf Dd2 inh	C diff HTS
COc1ccc(NC(=O)N(C)C[C@H]2OCCCC[C@H](C)Oc3ccc(NC(=O)Nc4ccc(C(F)(F)F)cc4)cc3C(=O)N([C@@H](C)CO)C[C@H]2C)cc1	-12	6
O=C(N[C@H]1CC[C@@H](CCn2cc(C3(O)CCCC3)nn2)O[C@H]1CO)C1CCC1	3	0
Cc1ccccc1-c1ccc([C@@H]2[C@@H](CO)N3CCCCN(C(=O)Nc4ccc(F)cc4)C[C@@H]23)cc1	-13	54
CCCN(C)C[C@H]1Oc2ncc(C#Cc3ccccc3OC)cc2C(=O)N([C@H](C)CO)C[C@H]1C	-87*	3
C[C@@H]1CCCCO[C@H](CN(C)C(=O)Nc2ccccc2)[C@H](C)CN([C@H](C)CO)C(=O)c2cc(NC(=O)C3CCCCC3)ccc2O1	-87*	.
CC(C)NC(=O)NCC[C@@H]1CC[C@@H](NS(=O)(=O)c2ccccc2)[C@H](CO)O1	24	0
C[C@@H]1CN([C@H](C)CO)C(=O)c2c(c3ccccc3n2C)-c2ccccc2CO[C@H]1CN(C)Cc1cccc2c1OCCCO2	-68	5
CCCc1cn(CC[C@@H]2CC[C@@H](NS(=O)(=O)c3ccc(-c4ccccc4)cc3)[C@H](CO)O2)nn1	-93*	-2
O=C(C[C@H]1CC[C@H]2[C@@H](COC[C@@H](O)CN2C(=O)Nc2cc(Cl)cc(Cl)c2)O1)N1CCOCC1	.	-15
COc1cccc(NC(=O)N2[C@@H](CO)[C@H](c3ccccc3)[C@@H]2CNCC(C)C)c1	-91*	-6
C[C@H](CO)N1C[C@H](C)[C@@H](CN(C)Cc2ccc(Cl)c(Cl)c2)Oc2c(NC(=O)CCCCCC(=O)Nc3ccccc3N)cccc2C1=O	-72	-13
COc1ccc(S(=O)(=O)N(C)C[C@H]2OCCCC[C@H](C)Oc3ccc(NC(=O)NC4CCCCC4)cc3C(=O)N([C@@H](C)CO)C[C@H]2C)cc1	-81*	4
CCCCNC(=O)C(COCc1ccccc1)OC(=O)c1ccccc1 (configuration not stated)	.	10
Cc1ccccc1-c1ccc([C@H]2[C@@H](CO)N3CCCCN(C(=O)c4cccnc4)C[C@@H]23)cc1	48	-13
Cc1noc(C)c1NC(=O)N[C@H]1CC[C@@H](CC(=O)NCCCN(C)C)O[C@@H]1CO	-4	.
O=S(=O)(N[C@H]1CC[C@H](CCn2cc(-c3cccc(F)c3)nn2)O[C@@H]1CO)c1ccc(F)cc1	.	-2
COc1ccccc1CN1C[C@@H]2N[C@H](C1)C2c1ccc(-c2cccc(C#N)c2)cc1 (some centres not stated)	-24	31
O=C(C1CCOCC1)N1C[C@@H]2N[C@H](C1)C2c1ccc(-c2cccc(F)c2)cc1 (some centres not stated)	-5	-7
COc1ccc(CN2C[C@H](C)[C@@H](OC)CN(C)C(=O)c3ccc(NC(=O)c4nc5ccccc5s4)cc3OC[C@@H]2C)cc1	-90*	0
COc1ccc2c3c([nH]c2c1)[C@@H](CO)N(C(=O)Nc1ccc(F)cc1)CC31CN(Cc2ccc(F)cc2)C1	-67	2
COC(=O)C[C@H]1C[C@H]2c3cc(NC(=O)c4ccc5c(c4)OCO5)ccc3O[C@H]2[C@H](CO)O1	18	0
CC(C)NC(=O)N[C@H]1C=C[C@@H](CC(=O)NCc2ccc(Oc3ccccc3)cc2)O[C@@H]1CO	6	0
COc1ccc(S(=O)(=O)N(C)C[C@H]2OCc3ccccc3-c3c(n(C)c4ccccc34)C(=O)N([C@H](C)CO)C[C@@H]2C)cc1	22	.
C[C@H](CO)N1C[C@H](C)[C@@H](CN(C)C(=O)CCN2CCCCC2)Oc2ncc(C#Cc3ccccc3)cc2C1=O	-66	7
COc1ccc(C#Cc2ccc([C@H]3[C@@H](CO)N4CCCCN(C(=O)Nc5cccc(F)c5)C[C@H]34)cc2)cc1	?	-89*
COc1ccccc1S(=O)(=O)N(C)C[C@H]1Oc2cc(C#CCC3CCCC3)ccc2S(=O)(=O)N([C@@H](C)CO)C[C@@H]1C	-55	2
Cc1noc(C)c1NC(=O)Nc1ccc2c(c1)CC(=O)N([C@H](C)CO)C[C@H](C)[C@@H](CN(C)Cc1ccc(C(F)(F)F)cc1)O2	0	-14
COc1ccc(S(=O)(=O)Nc2ccc3c(c2)C(=O)N([C@@H](C)CO)C[C@H](C)[C@H](CN(C)C(=O)Nc2cccc4ccccc24)OCCCC[C@@H](C)O3)cc1	-82*	-7
C[C@@H]1CN([C@H](C)CO)C(=O)c2cccc(NC(=O)Nc3cccc4ccccc34)c2O[C@@H]1CN(C)Cc1ccc(C(=O)Nc2ccccc2N)cc1	-92*	1
O=C(Nc1ccc(Cl)cc1)N[C@@H]1CC[C@H](CCn2cc(C3(O)CCCC3)nn2)O[C@@H]1CO	-67	.
